mHTT-CaM PPI inh: mutant huntingtin-calmodulin interaction inhibitors – biochemical, AlphaScreen, primary screen. P42858. AlphaScreen His-mHTT/GST-CaM binding, luminescence. inhibition, % at 15 µM. hit rate 3.6% among 190,000. AID 1671202, 2021;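 also: 0% = both proteins with DMSO and 100% = one protein alone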
Pf apPOL block: Pf-apPOL inhibitors, biochemical, fluorescence; Plasmodium falciparum apicoplast DNA polymerase (apPOL); Recombinant Pf-apPOL, molecular beacon fluorescence, 1.5 h; inhibition, % at 10 µM; hit rate 0.25% among 210,000
* marks the source's active call; other numbers are inactive results; i = inactive; . = not tested or not shown; ! = not active in a repeat. The list is not random: actives were taken first. Their share in the collection is about 3.5%. Rule as the data show it: active = inhibition above about 50%; inactive = the rest.

SMILES	mHTT-CaM PPI inh	Pf apPOL block
Cc1ccc(CNC(=O)c2cc(NC(=O)C(C)C)cc3nc(C)ccc23)cc1	19	28
c1ccc(-c2cccc(-c3ccccn3)n2)nc1	100*	.
COc1ccc(C2=C/C(=C3/c4ccccc4-c4ncccc43)C(=O)O2)c(OC)c1	22	-5
CN(C)c1ccc(C(=O)N2CCC(c3cnn(-c4ccc(F)cc4)c3)CC2)cc1	4	-1
Cn1c2c(c(=O)n(C)c1=O)C(c1ccc(Cl)cc1)C1=C(N2)c2ccccc2C1=O (stereo unspecified)	0	-8
COc1ccc(-c2ccc(CN3C(C(C)C)C(=O)N(Cc4cn(CC5CCCCC5)nn4)CCS3(=O)=O)cc2)cc1 (stereo unspecified)	20	-1
NC(=O)CNC(=O)c1csc(Nc2cccnc2)n1	-11	-6
O=C(Nc1cccc(F)c1C(=O)Nc1ccc(F)c(Cl)c1)c1cccc(C(F)(F)F)c1	.	0
COCC(C)NCc1ccccc1Br (stereo unspecified)	-10	-11
CNC(=O)N1CCCC(c2cccc(C(=O)N3CCN(c4ccccc4C)CC3)c2)C1 (stereo unspecified)	39	-7
CCOc1ccccc1NC(=O)C1CC=CCC1C(=O)O (stereo unspecified)	2	-4
CC(=O)N(Cc1ccc2c(c1)CN(C(=O)C(C)(C)C)CCO2)c1ccc(C)cc1	73*	-7
Cc1ccc(C2CC(C(F)(F)F)n3nc(C(=O)Nc4cccnc4)cc3N2)cc1 (stereo unspecified)	8	-2
Cc1cc(I)ccc1N=Cc1nc(-c2ccc([N+](=O)[O-])cc2)oc1O	6	-2
COc1ccc(C(CCN2CCCC(C)C2)c2c(OC)cc(OC)c3c(C)cc(=O)oc23)cc1 (stereo unspecified)	20	-8
COc1cccc(C2Sc3ccccc3NC3=C2C(=O)c2ccccc23)c1OC (stereo unspecified)	58*	0
CCCC(=O)NC(c1ccc(OC)cc1)c1cc(Cl)c2cccnc2c1O (stereo unspecified)	25	11
COc1ccc2c(c1)CN(c1ccc(C)cc1C)CO2	-9	0
O=C(CSc1cn(Cc2ccc(F)cc2)c2ccccc12)N1CCCC1	21	-2
Cc1ccc(CN(c2ccc(C(=O)Nc3ccccc3F)cc2)S(C)(=O)=O)cc1	-12	1
Cc1c(Cc2ccccc2)[nH]c2ccccc12	100*	1
CCc1ccc(N(CC(=O)N2CCCC2)S(=O)(=O)c2ccccc2)cc1	-2	5
Cc1cccc(C(=O)N2N=C(C(F)(F)F)CC2(O)c2ccc(Br)cc2)c1 (stereo unspecified)	72*	1
COc1cc(/C=C(\C#N)c2nc3ccc(C)cc3[nH]2)ccc1OCC(=O)O	11	-2
COc1ccc(-c2cc3nc4c(c(=O)n3[nH]2)CN(C(=O)Cc2cccc(C)c2)CC4)cc1	37	4
SMILES	mHTT-CaM PPI inh	Pf apPOL block
CCOCC(=O)N1CCc2cn(CCOC)c3cccc(c23)C1	29	-4
COc1cc(O)c(C(CCN2CCCC(C)C2)c2ccc(N(C)C)cc2)c(OC)c1 (stereo unspecified)	55*	7
Cc1ccc(C)c(S(=O)(=O)N2CCC(c3nc(C(=O)N4CCCC4)c(C)o3)CC2)c1	34	-7
COc1ccccc1C(=O)N1CCC(CCOc2ccccc2F)CC1	52*	-1
COc1ccc(C2SCCN2C(=O)c2ccccc2C(=O)O)cc1Br (stereo unspecified)	5	0
c1ccc(C2=NNC(c3ccccc3)=NN2)cc1	24	99*!
COc1ccccc1NC1=C(Cl)C(=O)c2ccccc2C1=O	.	11
CN(C)c1ccc2c(c1)OC(N)=C(C#N)C2c1ccc(F)c(Br)c1 (stereo unspecified)	83*	-4
CCc1ccc(N2CC34C=CC(O3)C(C(=O)OC)C4C2=O)cc1 (stereo unspecified)	4	-1
CC(=O)Nc1cc(C(=O)NCC(C)C)c2ccc(C)nc2c1	21	18
COc1cc2c(cc1NC(=O)Cc1ccc([N+](=O)[O-])cc1)oc1ccccc12	4	1
COc1ccc(OC)c(NC(=O)c2c(NCc3cccnc3)sc3c2CCC3)c1	81*	-14
COc1ccccc1C(=O)NC(C)c1nc2ccccc2n1Cc1ccccc1F (stereo unspecified)	55*	-1
Cc1cc(N2C(=O)CSC2c2ccc(F)c(F)c2)ccc1Br (stereo unspecified)	-24	0
O=C(O)c1cccc2c1NC(c1ccc(Br)cc1)C1CC=CC21 (stereo unspecified)	66*	-2
Cc1ccc(S(=O)(=O)N=C2C=C(N3CCOCC3)C(=O)c3ccccc32)cc1	84*	1
COc1cccc2c1NC(c1ccc(F)cc1)C1CC=CC21 (stereo unspecified)	79*	-2
CCCC(=O)NC(c1ccc(Cl)cc1Cl)c1ccc2cccnc2c1O (stereo unspecified)	100*	-4
CCNc1cc(N2CCC(CCC(=O)N3CCN(C(C)=O)CC3)CC2)ncn1	1	2
CCCCCC1CCC(/C(C)=N/NC(N)=O)CC1 (stereo unspecified)	i	.
COCCn1cc2c3c(cccc31)CN(C(=O)c1ccccc1Br)CC2	69*	-7
CC(=O)c1ccc(N2CCN(c3ncnc4c3cnn4-c3ccc(C)cc3C)CC2)cc1	10	-4
COc1cc(OC)c2c(c1C(CCN1CCCC1)c1ccc(N(C)C)cc1)OC(=O)CC2c1ccc(N(C)C)cc1 (stereo unspecified)	100*	-10
CC(=O)Nc1cccc(N2CC(C(=O)Nc3ccc(F)cc3C)CC2=O)c1 (stereo unspecified)	4	87*
CCc1cc(CC)c(/C=N/O)c(CC)c1/C=N\O	-2	.
SMILES	mHTT-CaM PPI inh	Pf apPOL block
CCN1C(=O)c2cccnc2Sc2cc(NC(=O)c3ccc(F)cc3)ccc21	-4	-3
CC(C)NC(=O)CC1CCN(S(=O)(=O)c2cccs2)CC1	-14	-1
O=C(NC(Nc1ccc([N+](=O)[O-])cc1)C(Cl)(Cl)Cl)c1ccccc1 (stereo unspecified)	44	-8
CC1CCc2oc3cc([N+](=O)[O-])cc([N+](=O)[O-])c3c2C1 (stereo unspecified)	44	-5
COc1cc(-c2nc3cc(C(C)(C)C)ccc3o2)ccc1O	56*	2
COc1cc(OC)cc(C2=Cc3ccc(OC)cc3C(CC(C)=O)N2c2ccc(-c3cncnc3)cc2)c1 (stereo unspecified)	37	-4
CN(C)c1cccc(C(=O)N2CCC3(CC2)NC(=O)N(Cc2ccc(Cl)cc2)C3=O)c1	47	-4
COc1ccccc1/C=C1\SC(=O)N(CN2CCCC2)C1=O	70*	-3
CC(/C=C1\N=C(c2ccc(C)c([N+](=O)[O-])c2)OC1=O)=C\c1ccccc1	3	0
Cc1nc2cccnc2[nH]c1=O	0	3
COc1ccc([C@H]2CN(c3ccc(OC)cc3)C(=O)[C@@H]2CC(=O)Nc2ccc(Br)cc2)cc1	55*	-4
COc1ccc(C2CC(=O)Oc3c(C(CCN4CCCC(C)C4)c4ccc(N(C)C)cc4)c(OC)cc(OC)c32)cc1 (stereo unspecified)	101*	-6
CCCn1ccc2sc(C)c(C(=O)N3CCN(c4ccc(F)cc4)CC3)c2c1=O	60*	1
